Inconclusive results are not listed. Active and inactive are the calls of the source. The calls were made as follows, unless noted: active = hit-call score of the fitted dose curve at least 0.9, where 1 is the maximum; inactive = score below 0.9.
Assays:
[1] = biological target: Paired box protein Pax-6 (Homo sapiens) (UniProt P26367); assay: ATG_Pax6_CIS: Attagene CIS-FACTORIAL HepG2 Assay for human Paired Box 6 (PAX6) (AID 2282956); conditions: HepG2 CIS-FACTORIAL PAX6 reporter transcription, RNA readout; actives raise or lower the signal
Method in brief: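 Fluorescent RT-PCR products separated by capillary electrophoresis report PAX6-linked promoter mRNA in HepG2 cells 24 h post-dose. Curves fitted bidirectionally, DMSO as negative control.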

[2] = ATG_PXRE_CIS: Attagene CIS-FACTORIAL HepG2 Assay for human Pregnane X Receptor Element (PXRE) (AID 2282957); conditions: HepG2 Attagene CIS-FACTORIAL PXRE reporter, mRNA; actives raise or lower the signal
Method in brief: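 Read-out: fluorescence of reporter-specific RT-PCR products resolved by capillary electrophoresis, fitted bidirectionally relative to DMSO. Human HepG2 liver cells carried transfected cis-promoter reporter units and were exposed to chemicals for 24 h.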

[3] = ATG_PPRE_CIS: Attagene CIS-FACTORIAL HepG2 Assay for human Peroxisome Proliferator-activated Response Element (PPRE) (AID 2282958); conditions: HepG2 PPRE cis-element reporter, Attagene transcription factor profiling; actives raise or lower the signal
Method in brief: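 DMSO served as negative control and baseline for bidirectional curve fitting. Signal came from PPRE-regulated reporter mRNA in HepG2 cells, measured 24 h post-dosing by RT-PCR, 6-FAM primer extension and capillary electrophoresis.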

[4] = ATG_RORE_CIS: Attagene CIS-FACTORIAL HepG2 Assay for human RAR-related Orphan Receptor Element (RORE) (AID 2282959); conditions: HepG2 Attagene cis-factorial RORE reporter, mRNA; actives raise or lower the signal
Method in brief: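 Transfect HepG2 with MRTUs; treat 24 h; extract RNA; RT with oligo(dT); PCR with reporter-specific primers; 6-FAM primer extension; HpaI digest 2 h at 37 C; capillary electrophoresis. Fit vs DMSO, bidirectional.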

[5] = ATG_Sox_CIS: Attagene CIS-FACTORIAL HepG2 Assay for human SRY-box transcription factor (SOX) (AID 2282960); conditions: HepG2 Attagene cis-factorial SOX reporter, mRNA; actives raise or lower the signal
Method in brief: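 Fluorescence-labelled cDNA fragments from reporter transcripts, sized by CE, give the signal. Cells: HepG2, transiently transfected with cis-regulated reporter units. Exposure 24 h; DMSO negative control; bidirectional curve fitting.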

[6] = biological target: Transcription factor Sp1 (Homo sapiens) (UniProt P08047); assay: ATG_Sp1_CIS: Attagene CIS-FACTORIAL HepG2 Assay for human Specificity Protein 1 (Sp1) (AID 2282961); conditions: HepG2 Sp1 cis-reporter transcription, actives raise or lower the signal
Method in brief: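 Chemicals are dosed onto HepG2 cells transfected with multiple cis-promoter reporter constructs, and after 24 h reporter RNA is reverse-transcribed, PCR-amplified and resolved by capillary electrophoresis for fluorescence quantitation; activity is scored up or down against DMSO.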

[7] = ATG_SREBP_CIS: Attagene CIS-FACTORIAL HepG2 Assay for human Sterol Regulatory Element Binding (SREBP) (AID 2282962); conditions: HepG2 Attagene cis-factorial SREBP reporter, mRNA; actives raise or lower the signal
Method in brief: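 Endogenous factor activity is measured in HepG2 through multiplexed reporter units under cis-element control. Following a 24 h incubation, reporter transcripts are reverse-transcribed, PCR-amplified and sized by capillary electrophoresis; activity is fitted in both directions relative to DMSO.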

[8] = biological target: Signal transducer and activator of transcription 3 (Homo sapiens) (UniProt P40763); assay: ATG_STAT3_CIS: Attagene CIS-FACTORIAL HepG2 Assay for human Signal Transducer and Activator of Transcription 3 (STAT3) (AID 2282963); conditions: HepG2, Attagene cis-factorial STAT3 reporter transcription; actives raise or lower the signal
Method in brief: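 Uses human liver HepG2 transiently carrying cis-regulated reporter transcription units. Following 24 h dosing, reporter mRNA induction was detected by RT-PCR and capillary electrophoresis, analysed bidirectionally versus DMSO.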

[9] = ATG_TA_CIS: Attagene CIS-FACTORIAL HepG2 Assay for human TA Basal Promoter (AID 2282964); conditions: HepG2 Attagene CIS-factorial TA basal promoter reporter; actives raise or lower the signal
Method in brief: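 Transient MRTU transfection of HepG2 preceded 24 h compound exposure. Reporter mRNA levels were then read by RT-PCR with capillary electrophoresis, and this background-control endpoint was fitted bidirectionally to DMSO.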

[10] = ATG_TCF_b_cat_CIS: Attagene CIS-FACTORIAL HepG2 Assay for human T-Cell-Factor with beta-catenin (TCF/b-cat) (AID 2282965); conditions: HepG2 TCF/beta-catenin cis-reporter transcription, actives raise or lower the signal
Method in brief: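 Using capillary electrophoresis as the read-out, labelled reporter cDNA fragments from transiently transfected HepG2 were sized and quantified. Exposure lasted 24 hours; activity in either direction was referenced to DMSO.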

[11] = ATG_TAL_CIS: Attagene CIS-FACTORIAL HepG2 Assay for human TAL Basal Promoter (AID 2282966); conditions: HepG2 Attagene cis-factorial TAL promoter reporter; actives raise or lower the signal;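 also: background control endpoint measuring basal TAL promoter reporter mRNA not a specific factor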
Method in brief: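 HepG2, transient MRTU transfection, 24 h compound exposure; RNA → oligo(dT) RT → PCR → 6-FAM primer extension → HpaI digest → CE fluorescence. Bidirectional curve fit vs DMSO. Background-control readout.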

[12] = ATG_TGFb_CIS: Attagene CIS-FACTORIAL HepG2 Assay for human Transforming Growth Factor (TGF) (AID 2282967); conditions: HepG2 Attagene CIS TGFb reporter, mRNA transcription; actives raise or lower the signal
Method in brief: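 After a 24-hour incubation with compound, transfected HepG2 cells were lysed for RNA; reporter cDNA was amplified, fluorescently end-labeled and separated by CE. DMSO served as baseline for bidirectional fits.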

[13] = biological target: X-box-binding protein 1 (Homo sapiens) (UniProt P17861); assay: ATG_Xbp1_CIS: Attagene CIS-FACTORIAL HepG2 Assay for human X-box Binding Protein 1 (XBP1) (AID 2282972); conditions: HepG2 XBP1 cis-element reporter, Attagene multiplex; actives raise or lower the signal
Method in brief: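 Multiplexed cis-reporter readout in transfected HepG2 liver cells. Exposure lasted 24 hours. Activity in either direction was fitted against DMSO as negative control and baseline.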

[14] = ATG_GAL4_TRANS: Attagene TRANS-FACTORIAL HepG2 Assay for GAL4 (Internal Marker) (AID 2282976; active = hit-call score of the fitted dose curve at least 0.9, where 1 is the maximum); conditions: HepG2 Attagene TRANS GAL4 internal marker reporter
Method in brief: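 RT-PCR/capillary electrophoresis readout of reporter mRNA. HepG2, transient MRTU transfection (GAL4-UAS reporters), 24 h compound exposure. Background-control endpoint, positive direction vs DMSO baseline.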

[15] = ATG_VDRE_CIS: Attagene CIS-FACTORIAL HepG2 Assay for human Vitamin D Receptor Element (VDRE) (AID 2282968); conditions: HepG2 VDRE cis-reporter transcription, actives raise or lower the signal
Method in brief: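 Transfected HepG2 reporter cells, chemical treatment 24 h. RNA isolated, cDNA amplified with reporter-specific primers, products analysed by capillary electrophoresis. Endpoint fitted in both directions versus DMSO.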

[16] = biological target: Nuclear receptor subfamily 1 group I member 3 (Homo sapiens) (UniProt Q14994); assay: ATG_CAR_TRANS: Attagene TRANS-FACTORIAL HepG2 Assay for human Constitutive Androstane Receptor (CAR) (AID 2282969; active = hit-call score of the fitted dose curve at least 0.9, where 1 is the maximum;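 also: activators raise reporter mRNA above DMSO so AC50 marks induction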); conditions: HepG2 Attagene TRANS-FACTORIAL CAR reporter
Method in brief: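 Steps: transient transfection of HepG2 with multiple GAL4-UAS reporter units; 24 h compound incubation; RNA isolation, RT-PCR, 6-FAM primer extension, HpaI digest; capillary electrophoresis. Gain-of-signal relative to DMSO negative control.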

[17] = biological target: Glucocorticoid receptor (Homo sapiens) (UniProt P04150); assay: ATG_GR_TRANS: Attagene TRANS-FACTORIAL HepG2 Assay for human Glucocorticoid Receptor (GR) (AID 2282978; active = hit-call score of the fitted dose curve at least 0.9, where 1 is the maximum;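 also: activators score as hits since higher reporter transcript over DMSO is fitted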); conditions: HepG2 Attagene TRANS GR reporter, mRNA transcription
Method in brief: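 Transiently transfected HepG2 cells express chimeric NR-GAL4 proteins acting on GAL4-UAS reporter units. Compounds are applied for 24 h. mRNA induction over DMSO is measured by capillary electrophoresis.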

[18] = biological target: Steroid hormone receptor ERR1 (Homo sapiens) (UniProt P11474); assay: ATG_ERRa_TRANS: Attagene TRANS-FACTORIAL HepG2 Assay for human Estrogen-Related Receptor alpha (ERRa) (AID 2282971; active = hit-call score of the fitted dose curve at least 0.9, where 1 is the maximum); conditions: HepG2 Attagene TRANS reporter, ERRa transactivation
Method in brief: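 Transfected HepG2, 24 h dosing, ERRa-Gal4 chimera driving GAL4-UAS reporter. Readout: reporter mRNA via RT-PCR plus capillary electrophoresis (fluorescence). Positive direction vs DMSO control.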

[19] = ATG_M_19_TRANS: Attagene TRANS-FACTORIAL HepG2 Assay for M19 Transcription Factor (Internal Marker) (AID 2282974; active = hit-call score of the fitted dose curve at least 0.9, where 1 is the maximum); conditions: HepG2 Attagene TRANS-FACTORIAL M19 internal marker reporter
Method in brief: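 Multiplexed TRANS format: HepG2 liver cells bearing transient GAL4-UAS reporter units, chemical treatment 24 h, reporter transcripts quantified by RT-PCR plus capillary electrophoresis. DMSO defines baseline.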

[20] = biological target: Estrogen-related receptor gamma (Homo sapiens) (UniProt P62508); assay: ATG_ERRg_TRANS: Attagene TRANS-FACTORIAL HepG2 Assay for human Estrogen-Related Receptor gamma (ERRg) (AID 2282977; active = hit-call score of the fitted dose curve at least 0.9, where 1 is the maximum;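 also: hits increase reporter signal over DMSO so potencies reflect activators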); conditions: HepG2 Attagene TRANS reporter, ERRg transactivation
Method in brief: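 Exogenous NR-Gal4 chimera activity was assessed in HepG2 cells bearing transfected GAL4-UAS reporters. After 24 h dosing, total RNA underwent RT-PCR, fluorescent primer extension and HpaI digestion before capillary electrophoresis, with gain of signal scored against DMSO.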

Measured: AC50

Chain of Nuclear receptor subfamily 1 group I member 3 (Homo sapiens) (Q14994 whole entry, looked up, the tested form may be a part): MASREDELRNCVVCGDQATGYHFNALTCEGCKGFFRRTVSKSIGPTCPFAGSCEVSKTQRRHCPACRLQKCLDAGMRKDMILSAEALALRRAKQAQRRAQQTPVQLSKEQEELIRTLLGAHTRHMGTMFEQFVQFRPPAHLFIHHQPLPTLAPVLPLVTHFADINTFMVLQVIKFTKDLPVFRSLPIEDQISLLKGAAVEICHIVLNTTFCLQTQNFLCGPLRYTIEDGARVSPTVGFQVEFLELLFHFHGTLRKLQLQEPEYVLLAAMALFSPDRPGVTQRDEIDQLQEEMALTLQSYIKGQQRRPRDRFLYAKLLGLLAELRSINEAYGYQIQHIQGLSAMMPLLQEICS
Chain of Transcription factor Sp1 (Homo sapiens) (P08047 whole entry, looked up): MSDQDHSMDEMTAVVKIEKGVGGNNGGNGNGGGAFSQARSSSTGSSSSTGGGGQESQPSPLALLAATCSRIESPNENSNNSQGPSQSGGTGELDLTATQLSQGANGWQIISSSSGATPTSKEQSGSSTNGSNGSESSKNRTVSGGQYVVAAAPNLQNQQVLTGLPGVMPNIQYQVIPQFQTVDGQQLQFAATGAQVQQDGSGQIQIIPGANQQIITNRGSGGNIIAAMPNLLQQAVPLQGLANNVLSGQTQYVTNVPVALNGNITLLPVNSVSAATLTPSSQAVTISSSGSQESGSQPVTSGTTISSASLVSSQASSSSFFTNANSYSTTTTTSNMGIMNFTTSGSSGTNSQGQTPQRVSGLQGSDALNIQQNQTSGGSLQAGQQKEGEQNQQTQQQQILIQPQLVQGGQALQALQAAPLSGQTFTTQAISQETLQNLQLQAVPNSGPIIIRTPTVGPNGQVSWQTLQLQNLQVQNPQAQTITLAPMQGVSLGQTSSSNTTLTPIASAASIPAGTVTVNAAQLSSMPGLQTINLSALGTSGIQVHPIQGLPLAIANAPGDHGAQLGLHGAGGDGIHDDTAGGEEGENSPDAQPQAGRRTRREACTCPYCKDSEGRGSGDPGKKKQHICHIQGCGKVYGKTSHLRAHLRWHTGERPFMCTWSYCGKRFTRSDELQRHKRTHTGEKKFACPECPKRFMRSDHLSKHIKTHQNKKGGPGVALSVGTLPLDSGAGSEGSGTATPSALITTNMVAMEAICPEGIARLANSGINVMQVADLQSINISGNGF
Chain of X-box-binding protein 1 (Homo sapiens) (P17861 whole entry, looked up): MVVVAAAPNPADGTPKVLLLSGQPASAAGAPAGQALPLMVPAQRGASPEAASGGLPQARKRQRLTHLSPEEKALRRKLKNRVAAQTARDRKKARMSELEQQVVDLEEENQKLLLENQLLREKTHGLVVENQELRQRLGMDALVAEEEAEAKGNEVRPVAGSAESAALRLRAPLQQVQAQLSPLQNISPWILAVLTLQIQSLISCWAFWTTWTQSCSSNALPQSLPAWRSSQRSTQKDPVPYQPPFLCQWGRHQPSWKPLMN
Chain of Signal transducer and activator of transcription 3 (Homo sapiens) (P40763 whole entry, looked up): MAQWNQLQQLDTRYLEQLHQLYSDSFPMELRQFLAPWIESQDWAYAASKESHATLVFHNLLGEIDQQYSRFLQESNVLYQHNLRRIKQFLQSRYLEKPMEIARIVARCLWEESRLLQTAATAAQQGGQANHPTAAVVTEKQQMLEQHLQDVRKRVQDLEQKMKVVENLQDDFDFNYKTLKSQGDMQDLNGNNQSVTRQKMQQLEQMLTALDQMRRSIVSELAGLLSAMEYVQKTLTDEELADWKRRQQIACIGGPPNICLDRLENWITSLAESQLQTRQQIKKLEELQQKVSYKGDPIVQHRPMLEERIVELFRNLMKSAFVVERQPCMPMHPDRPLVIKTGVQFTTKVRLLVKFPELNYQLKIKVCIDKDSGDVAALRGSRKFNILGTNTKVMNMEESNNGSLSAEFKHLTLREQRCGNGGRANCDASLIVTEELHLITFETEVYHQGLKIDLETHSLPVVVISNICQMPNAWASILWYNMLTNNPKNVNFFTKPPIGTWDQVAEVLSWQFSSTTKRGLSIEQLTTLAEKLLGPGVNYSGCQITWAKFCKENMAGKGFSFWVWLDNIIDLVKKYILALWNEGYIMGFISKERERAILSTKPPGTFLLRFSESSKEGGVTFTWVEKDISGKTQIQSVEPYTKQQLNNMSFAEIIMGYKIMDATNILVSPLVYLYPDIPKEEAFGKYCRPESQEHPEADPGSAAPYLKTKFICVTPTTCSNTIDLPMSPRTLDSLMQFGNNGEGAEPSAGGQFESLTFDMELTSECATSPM
Chain of Paired box protein Pax-6 (Homo sapiens) (P26367 whole entry, looked up): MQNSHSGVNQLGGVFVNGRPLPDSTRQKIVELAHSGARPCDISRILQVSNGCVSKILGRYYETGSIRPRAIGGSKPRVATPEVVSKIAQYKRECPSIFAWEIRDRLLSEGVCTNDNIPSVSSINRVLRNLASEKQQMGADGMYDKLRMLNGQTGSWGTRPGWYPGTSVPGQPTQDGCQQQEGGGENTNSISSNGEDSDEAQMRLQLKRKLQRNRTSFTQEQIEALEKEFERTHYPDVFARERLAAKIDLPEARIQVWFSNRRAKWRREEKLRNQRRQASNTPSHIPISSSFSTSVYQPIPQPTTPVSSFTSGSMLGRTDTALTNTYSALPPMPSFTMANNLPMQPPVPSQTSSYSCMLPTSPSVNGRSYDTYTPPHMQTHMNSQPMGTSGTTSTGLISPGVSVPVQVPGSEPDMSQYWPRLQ
Chain of Glucocorticoid receptor (Homo sapiens) (P04150 whole entry, looked up, the tested form may be a part): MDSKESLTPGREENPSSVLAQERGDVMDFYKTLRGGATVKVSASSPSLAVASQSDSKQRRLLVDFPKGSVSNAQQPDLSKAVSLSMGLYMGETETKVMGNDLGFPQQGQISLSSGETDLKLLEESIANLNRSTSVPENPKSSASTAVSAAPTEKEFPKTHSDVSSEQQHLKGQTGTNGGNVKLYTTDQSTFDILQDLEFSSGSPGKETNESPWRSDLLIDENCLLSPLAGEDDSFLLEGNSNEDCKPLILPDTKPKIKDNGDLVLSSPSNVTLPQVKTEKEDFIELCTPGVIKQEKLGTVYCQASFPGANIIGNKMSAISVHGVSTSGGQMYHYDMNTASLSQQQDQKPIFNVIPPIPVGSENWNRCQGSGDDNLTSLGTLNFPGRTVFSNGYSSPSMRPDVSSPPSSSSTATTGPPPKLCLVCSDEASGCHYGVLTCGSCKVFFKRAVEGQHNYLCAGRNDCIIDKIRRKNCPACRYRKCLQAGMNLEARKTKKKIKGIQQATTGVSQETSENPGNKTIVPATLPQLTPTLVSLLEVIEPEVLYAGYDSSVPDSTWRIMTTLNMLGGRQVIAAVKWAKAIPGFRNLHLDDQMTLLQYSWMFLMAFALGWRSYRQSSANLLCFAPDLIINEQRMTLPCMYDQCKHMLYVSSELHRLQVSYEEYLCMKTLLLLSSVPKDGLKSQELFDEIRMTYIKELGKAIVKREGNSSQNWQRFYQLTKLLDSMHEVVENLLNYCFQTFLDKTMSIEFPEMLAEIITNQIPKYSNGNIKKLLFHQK
Chain of Estrogen-related receptor gamma (Homo sapiens) (P62508 whole entry, looked up, the tested form may be a part): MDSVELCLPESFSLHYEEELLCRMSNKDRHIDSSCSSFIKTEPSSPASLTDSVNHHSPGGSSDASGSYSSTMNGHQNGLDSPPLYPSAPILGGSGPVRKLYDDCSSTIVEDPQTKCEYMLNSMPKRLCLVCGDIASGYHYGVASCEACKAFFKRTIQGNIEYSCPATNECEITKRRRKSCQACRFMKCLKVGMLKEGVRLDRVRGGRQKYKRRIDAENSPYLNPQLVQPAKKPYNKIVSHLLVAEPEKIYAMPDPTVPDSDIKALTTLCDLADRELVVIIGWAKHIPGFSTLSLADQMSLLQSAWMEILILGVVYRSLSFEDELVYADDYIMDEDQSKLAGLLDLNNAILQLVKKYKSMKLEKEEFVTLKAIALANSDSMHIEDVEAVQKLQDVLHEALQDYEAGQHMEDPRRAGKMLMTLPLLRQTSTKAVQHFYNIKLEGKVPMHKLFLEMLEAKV
Chain of Steroid hormone receptor ERR1 (Homo sapiens) (P11474 whole entry, looked up, the tested form may be a part): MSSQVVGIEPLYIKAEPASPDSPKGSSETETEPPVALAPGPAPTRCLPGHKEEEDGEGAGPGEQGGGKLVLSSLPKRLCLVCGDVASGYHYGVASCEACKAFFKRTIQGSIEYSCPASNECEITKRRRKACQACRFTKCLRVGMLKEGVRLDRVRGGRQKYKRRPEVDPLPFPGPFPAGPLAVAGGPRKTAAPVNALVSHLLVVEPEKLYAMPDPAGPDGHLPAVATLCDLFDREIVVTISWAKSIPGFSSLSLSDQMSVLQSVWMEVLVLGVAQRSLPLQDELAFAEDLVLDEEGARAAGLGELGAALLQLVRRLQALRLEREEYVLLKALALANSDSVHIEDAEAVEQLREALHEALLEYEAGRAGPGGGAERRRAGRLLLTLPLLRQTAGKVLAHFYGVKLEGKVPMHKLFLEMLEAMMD

OCc1ccc(Cl)cc1Cl
not listed: [15] | [16] | [17] | [18] | [19] | [20]
inactive: all other assays above

CC=Cc1ccc(OCC)c(O)c1
active: [2] 65.8 µM
not listed: [11] | [14] | [18] | [19] | [20]
inactive: all other assays above

O=C(O)c1ccc(O)cc1
not listed: [13] | [14] | [15] | [17]
inactive: all other assays above

CC(Oc1cc(Cl)ccc1Cl)C(=O)O (stereo not drawn)
active: [2] 82.1 µM | [3] 100 µM
not listed: [15] | [17] | [18] | [20]
inactive: all other assays above

Cc1[nH]c(=O)c(C#N)cc1-c1ccncc1
not listed: [14] | [15] | [16] | [17] | [18] | [19] | [20]
inactive: all other assays above

CCOC(=O)CCc1ccccc1
not listed: [11] | [14] | [16] | [17] | [18] | [20]
inactive: all other assays above
